Assay [1] is described as follows: ATG_XTT_Cytotoxicity: Cytotoxicity Assessment in the Attagene TRANS-FACTORIAL HepG2 Assay (AID 2283584).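 As to AC50: cells exposed to compound for 24 h before reading; active means loss of viability signal versus DMSO baseline.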 The method in brief:
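Cells: human HepG2, transiently transfected with MRTU reporter constructs. Exposure 24 h. Readout: XTT, cell number. Baseline/neg ctrl DMSO; loss-of-signal scored.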

Assay [2] in a line: TOX21_p53_BLA_p2_viability: Viability Assessment in the Tox21 HCT-116 p53 Agonism Beta-lactamase Assay, Phase 2 (AID 2283591).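 Also: compound exposure lasted 16 h at 37 °C; actives lower the ATP signal meaning cytotoxicity.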 The method in brief:
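HCT-116 p53-bla cells (4000/well) rested 5 h at 37C, then received compounds in DMSO (217-fold dilution) for 16 h at 37C, 5% CO2. After the CCF4 read, CellTiter-Glo was added; ATP luminescence was read after 30 min at room temperature.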

Assay [3] deals with Cellular tumor antigen p53 (Homo sapiens) (UniProt P04637). Briefly: TOX21_p53_BLA_p2_ratio: Tox21 HCT-116 p53 Agonism Beta-lactamase Assay, Ratio, Phase 2 (AID 2283592). In outline:
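HCT116 p53-bla; 4000 cells/well; 5 h pre-incubation; cpd in DMSO, 217-fold dilution; 16 h 37C/5% CO2; CCF4-AM 2 h RT; Ex 405, Em 460/530 ratio; DMSO = baseline; positive fitting direction.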

A short description of assay [4]: TOX21_p53_BLA_p3_viability: Viability Assessment in the Tox21 HCT-116 p53 Agonism Beta-lactamase Assay, Phase 3 (AID 2283593).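 Also: cells exposed to compound for 16 h before reading.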 In outline: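 HCT-116 cells (4000/well) rested 5 h at 37C, then got DMSO compounds by pin tool (217-fold dilution) for 16 h at 37C, 5% CO2. After the bla read, CellTiter-Glo was added and luminescence read at 30 min, room temperature.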
Assay [5] has as its target Cellular tumor antigen p53 (Homo sapiens) (UniProt P04637). Description: TOX21_p53_BLA_p3_ratio: Tox21 HCT-116 p53 Agonism Beta-lactamase Assay, Ratio, Phase 3 (AID 2283596). In outline:
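HCT116 p53-bla cells (4000/well) given compound in DMSO (217-fold dilution) after 5 h, incubated 16 h at 37C. CCF4-AM substrate 2 h at room temperature; 460/530 nm emission ratio, gain fitted against DMSO.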

Among the data in PubChem BioAssay (EPA / NIEHS) are outcome and AC50 values, retold here.

“And” between values parts separate entries of the source, which are not always exact repeats. Equal values may be shown once. Records with an inconclusive call do not appear. More than one record can exist for a structure, and the calls need not agree. The source made the active and inactive calls. The calls were made as follows: active = hit-call score of the fitted dose curve at least 0.9, where 1 is the maximum; inconclusive = response in the unintended direction; inactive = score below 0.9.

Chain of Cellular tumor antigen p53 (Homo sapiens) (P04637 whole entry, looked up): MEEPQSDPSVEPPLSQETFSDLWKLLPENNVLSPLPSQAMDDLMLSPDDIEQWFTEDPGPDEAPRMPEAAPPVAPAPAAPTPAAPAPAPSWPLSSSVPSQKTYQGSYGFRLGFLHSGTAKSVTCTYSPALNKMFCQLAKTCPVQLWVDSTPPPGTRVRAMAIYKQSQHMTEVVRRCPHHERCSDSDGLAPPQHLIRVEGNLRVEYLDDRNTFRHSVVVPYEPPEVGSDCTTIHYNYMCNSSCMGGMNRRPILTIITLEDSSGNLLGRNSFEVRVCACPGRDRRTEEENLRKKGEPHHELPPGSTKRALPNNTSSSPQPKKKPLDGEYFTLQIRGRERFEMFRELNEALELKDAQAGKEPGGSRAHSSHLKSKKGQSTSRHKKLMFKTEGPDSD

Regarding `CCOC(=O)C(SP(=S)(OC)OC)c1ccccc1` (stereo not drawn), the compound was classed as inactive in assay [1], in assay [2], in assay [3], in assay [4] and in assay [5].

For the compound `O=C(O)c1cc(I)cc(I)c1I`, the outcome in assay [1], in assay [2], in assay [3] and in assay [4] was inactive.

Regarding `COc1ccc(N)cc1`, the call in assay [1] and in assay [2] was inactive.

Consider `O=c1[nH]c2ccccc2n1C1CCN(CCCC(c2ccc(F)cc2)c2ccc(F)cc2)CC1`, for which the AC50 in assay [1] is 18.1 µM (active); in assay [2] it was 13.8 µM (active) and 30.1 µM (active); in assay [3] it was 39.4 µM (active); in assay [4], 67.5 µM (active) and 35.3 µM (active); in assay [5] it was 83.6 µM (active) and 43.4 µM (active). In addition, the result in assay [3] was inactive.

Take `ClCCCCl`: the compound was classed as inactive in assay [1], in assay [2], in assay [3] and in assay [4].

Consider `CC(C)(C#N)N=NC(C)(C)C#N`, for which the compound was classed as inactive in assay [1], in assay [2], in assay [3], in assay [4] and in assay [5].

For the compound `Clc1cc(C(Cl)(Cl)Cl)cnc1Cl`, the result in assay [1], in assay [2], in assay [3], in assay [4] and in assay [5] was inactive.

Turning to `O=[N+]([O-])c1ccc(Nc2ccccc2)cc1`, the call in assay [1], in assay [3] and in assay [4] was inactive. Moreover, the AC50 was 32.5 µM (active) in assay [2]; 72.5 µM (active) in assay [3]; 61 µM (active) in assay [4]; 42.4 µM (active) and 90.9 µM (active) in assay [5].

The AC50 is the midpoint of the concentration-response curve, whichever way the signal moves.
